Experimental data reported in PubChem BioAssay (NCATS).
Results filed as inconclusive are left out. Entries that show only a call come without a potency. Calls of active or inactive are those of the source. Calls come from the whole dose curve; as a rule, active = well fitted inhibition curve with a large enough effect; inconclusive = small, poorly fitted or top-dose-only effect; inactive = flat fitted curve, though single readings scatter. Where a SMILES comes first, the peptide text is derived from it.

What follows are compounds tested against Calcium and integrin-binding protein 1 (Homo sapiens) (UniProt Q99828) (assay: Primary qHTS for Identification of Calcium Integrin Binding Protein 1 (CIB1) Competitor (AID 1508620;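 note: GST tagged CIB1 binding a fluorescein labelled alphaIIb integrin peptide tracer; top concentration of the series differs between compounds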)). Details: CIB1-GST / FITC-alphaIIb peptide fluorescence polarization; series mostly up to 57.7 µM.
Method in brief: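 Fluorescence polarization competition: CIB1-GST (1 uM final) preincubated with compound 15 min at room temperature, then FITC-labeled alphaIIb peptide (100 nM final) added for another 15 min. Polarization read at Ex 480/Em 540.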

Chain of Calcium and integrin-binding protein 1 (Homo sapiens) (Q99828 whole entry, looked up): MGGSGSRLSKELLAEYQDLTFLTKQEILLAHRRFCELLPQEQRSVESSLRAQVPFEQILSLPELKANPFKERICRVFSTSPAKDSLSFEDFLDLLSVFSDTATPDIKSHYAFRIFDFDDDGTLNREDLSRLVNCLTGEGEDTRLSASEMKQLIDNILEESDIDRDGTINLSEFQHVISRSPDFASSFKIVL

With `C=C1CCC2C(C)(COC3OC(COC(=O)CC(=O)O)C(O)C(O)C3O)CCCC2(C)C1CCC1=CCOC1=O` (centres undefined) as the compound, how does the Potency read?
The Potency was “inactive”.

How did the Potency turn out when `O=C(CCCCc1ccc2ccccc2c1)C(F)(F)F` was run?
The Potency was “inactive”.

Which Potency does the source give for `CC(C)(O)c1ccc2c(c1)C(O)CC1C(C)(C(=O)O)CCCC21C` (centres undefined) here?
The Potency was “inactive”.

Which Potency does the source give for `CC(C)NC[C@H](O)COc1ccc(CCOCC2CC2)cc1` here?
Its Potency is “inactive”.

How did the Potency turn out when `C=C1C(O[C@@H]2O[C@H](CO)[C@@H](O)[C@H](O)[C@@H]2O)CC2C(C)(C)C(O)CCC2(C)C1CC/C(C)=C\CO` (some centres undefined) was run?
The Potency was “inactive”.

With `COc1cc(/C=C/C(=O)OC2CC3CCC2(C)C3(C)C)ccc1O` (centres undefined) as the compound, how does the Potency read?
The Potency was “inactive”.

`COc1ccc2c(c1)OC[C@]1(O)c3cc4c(cc3O[C@H]21)OCO4` was tested. Which Potency did it give?
The Potency was “inactive”.

How did the Potency turn out when `O=C1CC(c2ccc([N+](=O)[O-])cc2)=NN1c1ccccc1` was run?
Its Potency is “inactive”.

For `CC1NC(=O)CNC(=O)C(C(C)C)NC(=O)C2CCCN2C(=O)C(C(C)C)NC(=O)C(Cc2c[nH]c3ccccc23)NC1=O` (centres undefined) (cyclo(GAWVPV); configuration not given here), which Potency is on record?
Its Potency is “inactive”.

`C[C@]12CCC(=O)C=C1[C@@H](O)C[C@@H]1[C@@H]2[C@@H](O)C[C@@]2(C)[C@H]1CC[C@]2(O)C(=O)CO` was tested. Which Potency did it give?
The Potency was “inactive”.

With `COc1ncc(-c2ccc3c(Nc4cc(Oc5cc(F)cc(F)c5)cc(C(=O)O)c4)c(S(=O)(=O)NC4CC4)cnc3c2)c(OC)n1` as the compound, how does the Potency read?
The Potency was “inactive”.

With `CCNC(=O)CCC/C=C\C[C@@H]1[C@@H](/C=C/C(O)CCc2ccccc2)[C@@H](O)C[C@@H]1O` (some centres undefined) as the compound, how does the Potency read?
The Potency was “inactive”.

For `CC(=O)N(O)CCCCCN1C(=O)CCC1=O`, which Potency is on record?
The Potency was “inactive”.

Which Potency does the source give for `c1ccc(Cc2ncc3c(n2)CCNCC3)cc1` here?
Its Potency is “inactive”.

With `CC12CCC3c4ccc(O)cc4CCC3C1CCC2OC1OC(C(=O)O)C(O)C(O)C1O` (centres undefined) as the compound, how does the Potency read?
The Potency was “inactive”.

For `CC1(C)CC2C3=CCC4C5(C)CCC(OC6OC(C(=O)O)C(O)C(O)C6OC6OC(CO)C(O)C(O)C6OC6OC(CO)C(O)C(O)C6O)C(C)(CO)C5CCC4(C)C3(C)CCC2(C)C(OC2OCC(O)C(OC3OC(CO)C(O)C(O)C3O)C2O)C1O` (centres undefined), which activity change, negative = inhibition is on record?
The activity change, negative = inhibition was -16.4% [at 12.4 µM] (inactive).

`O=C1NC(Cc2ccc(O)cc2)C(=O)N2CCCC12` (centres undefined) was tested. Which Potency did it give?
Its Potency is “inactive”.

For `CC1CCC2(C(=O)OC3OC(CO)C(O)C(O)C3O)CCC3(C(=O)O)C(=CCC4C5(C)CCC(OC6OC(C)C(O)C(O)C6O)C(C)(C)C5CCC43C)C2C1C` (centres undefined), which Potency is on record?
The Potency was “inactive”.

With `NC(=O)c1ccc(OCC2NC(=O)C3CCCN3C2=O)cc1` (centres undefined) as the compound, how does the Potency read?
Its Potency is “inactive”.

`CC1CC(O)C2(C)C(C(=O)O)=CCCC2C1(C)CCc1ccoc1` (centres undefined) was tested. Which Potency did it give?
Its Potency is “inactive”.

`CCC(=O)O[C@]1(C(=O)CCl)[C@@H](C)C[C@H]2[C@@H]3C[C@H](F)C4=CC(=O)C=C[C@]4(C)[C@@]3(F)[C@@H](O)C[C@@]21C` was tested. Which Potency did it give?
Its Potency is “inactive”.

How did the Potency turn out when `Cc1c(-c2ccnn2C)cc(C(=O)NCc2ccc(S(C)(=O)=O)cn2)c(=O)n1-c1cccc(C(F)(F)F)c1` was run?
The Potency was “inactive”.

How did the Potency turn out when `CC1(C)CC[C@]2(C(=O)O)CC[C@]3(C)C(=CCC4[C@@]5(C)CCC(O[C@@H]6OC[C@H](O)[C@H](O)[C@H]6O[C@@H]6O[C@H](CO)[C@@H](O)[C@H](O)[C@H]6O)[C@@](C)(CO)C5CC[C@]43C)[C@@H]2C1` (some centres undefined) was run?
The Potency was “inactive”.

For `C[C@@H]1CCC2C(C)(C)[C@H](O)CC[C@]2(C)[C@@]12Cc1c(O)cc3c(c1O2)CN(CCO)C3=O` (some centres undefined), which Potency is on record?
The Potency was “inactive”.

For `COC(=O)[C@H](OC(C)=O)[C@H]1C(C)(C)C(=O)[C@H]2CC3=C4CC(=O)O[C@@H](c5ccoc5)[C@]4(C)CCC3[C@@]1(C)C2=O` (some centres undefined), which Potency is on record?
The Potency was “inactive”.

`Cc1onc(-c2ccccc2)c1C(=O)N[C@@H]1C(=O)N2[C@@H]1SC(C)(C)[C@@H]2C(=O)O` was tested. Which Potency did it give?
The Potency was “inactive”.

Which Potency does the source give for `C[C@]1(OC(=O)/C=C/c2ccccc2)C[C@H](O)[C@]2(O)C=CO[C@@H](O[C@@H]3O[C@H](CO)[C@@H](O)[C@H](O)[C@H]3O)C12` (some centres undefined) here?
Its Potency is “inactive”.

`CC(=O)O[C@H]1[C@H](C)[C@@H](O)[C@H]2[C@@H]1C=C(C(=O)O)[C@H]1C[C@@H]3[C@H]([C@H]21)[C@H]1C(=O)O[C@@H]2CC[C@@]3(C)O[C@]1(O)[C@@H]2C` was tested. Which Potency did it give?
Its Potency is “inactive”.

For `CC(=O)O[C@@H]1[C@H]2[C@@H](OC(=O)c3ccccc3)[C@@H](C)C[C@]2(O)[C@H](OC(C)=O)[C@@]2(C)[C@@H]3CC(C)(C)C(=O)[C@]3(OC(C)=O)C[C@@]12C`, which Potency is on record?
The Potency was “inactive”.

How did the Potency turn out when `CC1=CCC2C(C)(CO)CCCC2(CO)C1CO` (centres undefined) was run?
Its Potency is “inactive”.

For `COC(=O)C1=COC(OC2OC(CO)C(O)C(O)C2O)C2C1CC(OC(=O)C(O)CC(=O)O)C2C` (centres undefined), which Potency is on record?
The Potency was “inactive”.

For `COc1ccc(C)c2sc(NC(=O)c3ccncc3)nc12`, which Potency is on record?
The Potency was “inactive”.

How did the Potency turn out when `C=C1CCC2C(C)(C(=O)O)CC(O)CC2(C)C1CC/C(C)=C/C(=O)O` (centres undefined) was run?
Its Potency is “inactive”.

With `CC(=O)O[C@@H]1[C@@H](OC(=O)/C=C/c2ccccc2)[C@H](C)O[C@@H](O[C@H]2[C@@H]3C=CO[C@@H](O[C@@H]4O[C@H](CO)[C@@H](O)[C@H](O)[C@H]4O)[C@@H]3[C@@]3(CO)O[C@@H]23)[C@@H]1OC(C)=O` as the compound, how does the Potency read?
Its Potency is “inactive”.

`COc1cc(/C=C/C(=O)O[C@H]2[C@H](OC(=O)/C=C/c3cc(OC)c(O)c(OC)c3)O[C@H](CO[C@@H]3O[C@H](CO)[C@@H](O)[C@H](O)[C@H]3O)[C@@H](O)[C@@H]2O)ccc1O` was tested. Which Potency did it give?
The Potency was “inactive”.

With `CC(C)C(=O)O[C@@H]1[C@@H](O)[C@@H](O[C@H]2O[C@H](CO)[C@@H](O)[C@H](O)[C@H]2O)O[C@H](CO)[C@H]1O` as the compound, how does the Potency read?
Its Potency is “inactive”.

Which Potency does the source give for `C=C/C=C/[C@@H]1OC[C@H](/C=C/C=C/C)[C@H]1O` here?
Its Potency is “inactive”.

For `C[C@]12C=CC(=O)C=C1CC[C@@H]1[C@@H]2[C@@H](O)C[C@@]2(C)[C@H]1CC[C@]2(O)C(=O)COC(=O)CCC(=O)O`, which Potency is on record?
The Potency was “inactive”.

`C[C@H]1CN(C[C@H](Cc2ccccc2)C(=O)NCC(=O)O)CC[C@@]1(C)c1cccc(O)c1` was tested. Which Potency did it give?
The Potency was “inactive”.
